In the supplement of paper PMC10849652:
About 8,800 targets were measured; listed, in parts, are those with a hit and a random draw of the rest. About 0.5% of all pairs of compound and target were hits.

How the values were obtained:
Experiment in all cases: log2 fold change, soluble protein after heating vs DMSO (PISA); higher = thermal stabilisation; K562 lysate, 10 uM; active = over 0.2 and 3.5 SD of the protein, either way, in both replicates (recomputed)
[1] = compound: C1=CC=C(C=C1)[C@H](COC2=CC3=C(C=C2)NC(=O)N3)NC(=O)C4=CC=CN(C4=O)CC5=CC(=C(C=C5)F)F
Method in brief: (§1)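 A 30 min treatment with 10 μM compound was applied to crude K562 extract at 1 mg/mL protein in PBS pH 7.4 with 1 mM MgCl2. Heating for 3 min spanned 48°C-58°C, after which aliquots were pooled, adjusted to 0.5% NP-40 at 4°C and spun at 21,000xg for 90 min. TMTpro 16plex LC-MS/MS of the supernatant, with channel sums equalised, gave values recorded as log-two fold change in thermal stability against solvent controls, from duplicates.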

[2] = compound: CC1=C(SC2=C1C(=N[C@H](C3=NN=C(N32)C)CC(=O)N)C4=CC=C(C=C4)Cl)C
Method in brief: as §1

[3] = compound: CC1=C2C(=CC=C1)N=C(N(C2=O)C3=CC=CC=C3C)CN4C=NC5=C(N=CN=C54)N
Method in brief: as §1

[4] = compound: Cc1sc2c(c1C)C(c1ccc(Cl)cc1)=N[C@@H](CC(=O)OC(C)(C)C)c1nnc(C)n1-2
Method in brief: as §1

[5] = compound: c1ccc([C@@H]2C[C@H]2NC2CCNCC2)cc1
Method in brief: as §1

Measured: log2 fold change

CAPN15 (UniProt O75808)
inactive: [1] -0.047 | [2] 0.063 | [3] -0.017 | [4] -0.011 | [5] 0.056

CHCHD7 isoform 4 (UniProt Q9BUK0)
Sequence of UniProt Q9BUK0 (Q9BUK0 whole entry, looked up): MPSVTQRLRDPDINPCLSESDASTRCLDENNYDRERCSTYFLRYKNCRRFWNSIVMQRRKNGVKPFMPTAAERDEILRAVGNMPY
inactive: [1] 0.08 | [2] -0.052 | [3] 0.074 | [4] -0.071 | [5] -0.22

ATAD1 (UniProt Q8NBU5)
Sequence of UniProt Q8NBU5 (Q8NBU5 whole entry, looked up): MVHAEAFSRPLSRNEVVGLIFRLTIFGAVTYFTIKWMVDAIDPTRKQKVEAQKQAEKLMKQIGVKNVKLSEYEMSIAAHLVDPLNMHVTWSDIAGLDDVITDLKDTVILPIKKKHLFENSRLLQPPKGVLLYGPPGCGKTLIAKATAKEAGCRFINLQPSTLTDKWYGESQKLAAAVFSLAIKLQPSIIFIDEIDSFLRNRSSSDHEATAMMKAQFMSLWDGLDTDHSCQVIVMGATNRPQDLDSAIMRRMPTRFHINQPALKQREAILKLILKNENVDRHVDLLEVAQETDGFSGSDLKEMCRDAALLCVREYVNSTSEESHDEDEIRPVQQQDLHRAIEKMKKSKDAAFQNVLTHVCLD
inactive: [1] -0.052 | [2] 0.032 | [3] -0.015 | [4] -0.092 | [5] 0.002

AUH (UniProt Q13825)
Sequence of UniProt Q13825 (Q13825 whole entry, looked up): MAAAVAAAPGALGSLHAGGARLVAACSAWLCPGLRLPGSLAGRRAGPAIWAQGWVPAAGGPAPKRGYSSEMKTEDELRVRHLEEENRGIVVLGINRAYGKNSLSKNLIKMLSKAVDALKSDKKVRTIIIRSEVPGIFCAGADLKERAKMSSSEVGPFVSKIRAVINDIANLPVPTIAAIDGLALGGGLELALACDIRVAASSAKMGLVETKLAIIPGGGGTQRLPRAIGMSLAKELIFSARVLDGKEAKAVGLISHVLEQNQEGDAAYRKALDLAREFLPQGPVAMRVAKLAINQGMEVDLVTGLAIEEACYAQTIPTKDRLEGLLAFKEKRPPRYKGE
inactive: [1] 0.034 | [2] 0 | [3] 0.129 | [4] -0.112 | [5] -0.009

C3orf33 (UniProt Q6P1S2)
inactive: [1] 0.074 | [2] 0.143 | [3] -0.386 | [4] -0.03 | [5] -0.226

CDC40 (UniProt O60508)
inactive: [1] 0.036 | [2] 0.003 | [3] -0.099 | [4] 0.099 | [5] -0.03

ATP9B (UniProt O43861)
inactive: [1] 0.109 | [2] -0.028 | [3] 0.015 | [4] -0.019 | [5] -0.079

CASP3 (UniProt P42574)
inactive: [1] 0.051 | [2] -0.011 | [3] 0.039 | [4] 0.051 | [5] 0.103

CALB2 (UniProt P22676)
inactive: [1] -0.067 | [2] -0.053 | [3] 0.009 | [4] -0.007 | [5] 0.013

CAD (UniProt P27708)
inactive: [1] -0.011 | [2] 0.009 | [3] 0.003 | [4] 0.022 | [5] 0.002

CASP6 (UniProt P55212)
Sequence of UniProt P55212 (P55212 whole entry, looked up): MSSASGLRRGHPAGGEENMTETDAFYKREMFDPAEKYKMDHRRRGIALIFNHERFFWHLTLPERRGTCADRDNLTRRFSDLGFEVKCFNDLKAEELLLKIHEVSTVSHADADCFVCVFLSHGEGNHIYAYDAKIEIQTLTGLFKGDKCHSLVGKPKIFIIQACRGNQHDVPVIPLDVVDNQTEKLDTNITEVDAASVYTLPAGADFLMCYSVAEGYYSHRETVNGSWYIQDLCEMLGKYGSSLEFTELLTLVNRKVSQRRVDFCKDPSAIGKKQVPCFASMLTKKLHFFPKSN
inactive: [1] 0.004 | [2] 0.011 | [3] 0.015 | [4] 0.009 | [5] -0.005

CEPT1 (UniProt Q9Y6K0)
inactive: [1] -0.13 | [2] -0.017 | [3] 0.062 | [4] -0.054 | [5] 0.061

CCDC186 (UniProt Q7Z3E2)
inactive: [1] 0.031 | [2] 0.085 | [3] 0.055 | [4] -0.016 | [5] 0.105

BCKDHB (UniProt P21953)
Sequence of UniProt P21953 (P21953 whole entry, looked up): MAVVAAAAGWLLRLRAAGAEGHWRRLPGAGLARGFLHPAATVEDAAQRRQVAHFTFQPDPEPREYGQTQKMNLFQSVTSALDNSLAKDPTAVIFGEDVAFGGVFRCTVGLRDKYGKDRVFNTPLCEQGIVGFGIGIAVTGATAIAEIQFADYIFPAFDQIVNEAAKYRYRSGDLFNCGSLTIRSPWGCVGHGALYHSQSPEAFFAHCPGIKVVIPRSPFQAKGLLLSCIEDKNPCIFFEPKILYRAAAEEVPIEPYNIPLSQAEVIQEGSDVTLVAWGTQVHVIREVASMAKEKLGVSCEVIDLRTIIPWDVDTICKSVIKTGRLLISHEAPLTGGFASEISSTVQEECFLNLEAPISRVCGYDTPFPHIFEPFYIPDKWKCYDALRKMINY
inactive: [1] 0.027 | [2] 0.023 | [3] 0.09 | [4] 0.074 | [5] 0.119

BCR (UniProt P11274)
Sequence of UniProt P11274 (P11274 whole entry, looked up): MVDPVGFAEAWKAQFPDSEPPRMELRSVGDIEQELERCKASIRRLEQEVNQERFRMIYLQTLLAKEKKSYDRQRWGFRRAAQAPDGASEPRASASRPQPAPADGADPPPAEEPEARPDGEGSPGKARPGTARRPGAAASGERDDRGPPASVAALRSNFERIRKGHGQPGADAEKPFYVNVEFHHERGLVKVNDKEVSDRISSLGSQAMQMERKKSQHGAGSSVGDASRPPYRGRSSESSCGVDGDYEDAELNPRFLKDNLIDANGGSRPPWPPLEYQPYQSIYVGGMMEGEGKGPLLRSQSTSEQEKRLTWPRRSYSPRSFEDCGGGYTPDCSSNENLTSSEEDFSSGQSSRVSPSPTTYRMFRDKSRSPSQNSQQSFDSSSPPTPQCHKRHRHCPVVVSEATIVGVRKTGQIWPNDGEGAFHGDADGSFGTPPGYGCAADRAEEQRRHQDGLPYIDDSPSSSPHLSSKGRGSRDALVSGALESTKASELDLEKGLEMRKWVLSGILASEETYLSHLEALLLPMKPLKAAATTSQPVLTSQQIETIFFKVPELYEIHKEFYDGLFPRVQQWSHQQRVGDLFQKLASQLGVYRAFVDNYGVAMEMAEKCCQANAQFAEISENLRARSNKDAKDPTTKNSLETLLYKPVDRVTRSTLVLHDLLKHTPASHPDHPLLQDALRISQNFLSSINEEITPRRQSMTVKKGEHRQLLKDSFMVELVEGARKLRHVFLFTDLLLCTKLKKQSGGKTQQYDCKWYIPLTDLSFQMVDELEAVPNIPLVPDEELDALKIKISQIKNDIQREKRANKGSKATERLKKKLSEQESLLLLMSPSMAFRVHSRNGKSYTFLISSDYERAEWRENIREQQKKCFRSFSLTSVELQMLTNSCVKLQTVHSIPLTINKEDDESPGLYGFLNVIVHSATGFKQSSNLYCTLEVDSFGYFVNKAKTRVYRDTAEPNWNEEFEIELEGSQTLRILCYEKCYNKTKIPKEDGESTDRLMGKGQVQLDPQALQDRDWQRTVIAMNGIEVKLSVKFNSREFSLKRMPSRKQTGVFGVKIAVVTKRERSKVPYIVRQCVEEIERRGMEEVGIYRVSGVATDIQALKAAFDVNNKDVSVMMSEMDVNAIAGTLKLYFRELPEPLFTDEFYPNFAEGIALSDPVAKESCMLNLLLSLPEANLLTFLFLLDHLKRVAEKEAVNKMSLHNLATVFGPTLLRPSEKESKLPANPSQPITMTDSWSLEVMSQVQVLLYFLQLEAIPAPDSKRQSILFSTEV
inactive: [1] -0.03 | [2] 0.005 | [3] -0.014 | [4] 0.007 | [5] 0.027

CCDC25 (UniProt Q86WR0)
Sequence of UniProt Q86WR0 (Q86WR0 whole entry, looked up): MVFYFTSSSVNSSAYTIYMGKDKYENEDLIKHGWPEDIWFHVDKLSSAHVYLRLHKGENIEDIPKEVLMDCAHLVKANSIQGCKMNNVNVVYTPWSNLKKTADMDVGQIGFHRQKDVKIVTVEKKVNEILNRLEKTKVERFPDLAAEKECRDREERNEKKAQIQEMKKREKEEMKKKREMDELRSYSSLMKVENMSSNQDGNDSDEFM
inactive: [1] 0.008 | [2] 0.035 | [3] 0.023 | [4] -0.015 | [5] 0.164

CCNA2 (UniProt P20248)
Sequence of UniProt P20248 (P20248 whole entry, looked up): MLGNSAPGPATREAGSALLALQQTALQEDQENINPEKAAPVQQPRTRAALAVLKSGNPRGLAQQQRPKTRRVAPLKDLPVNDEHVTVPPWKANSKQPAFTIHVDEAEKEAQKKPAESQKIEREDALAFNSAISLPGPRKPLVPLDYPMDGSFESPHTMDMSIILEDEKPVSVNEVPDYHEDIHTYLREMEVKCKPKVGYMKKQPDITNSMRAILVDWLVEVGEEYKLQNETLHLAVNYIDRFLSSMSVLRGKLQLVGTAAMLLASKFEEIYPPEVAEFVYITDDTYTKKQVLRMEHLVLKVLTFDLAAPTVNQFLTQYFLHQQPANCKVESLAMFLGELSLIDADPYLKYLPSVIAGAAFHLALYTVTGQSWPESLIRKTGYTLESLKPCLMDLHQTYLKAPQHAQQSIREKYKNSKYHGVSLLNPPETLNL
inactive: [1] 0.013 | [2] -0.006 | [3] -0.003 | [4] -0.021 | [5] -0.068

CELF1 isoform 4 (UniProt Q92879)
inactive: [1] 0.04 | [2] -0.005 | [3] 0.07 | [4] 0.044 | [5] 0.144

BET1 (UniProt O15155)
Sequence of UniProt O15155 (O15155 whole entry, looked up): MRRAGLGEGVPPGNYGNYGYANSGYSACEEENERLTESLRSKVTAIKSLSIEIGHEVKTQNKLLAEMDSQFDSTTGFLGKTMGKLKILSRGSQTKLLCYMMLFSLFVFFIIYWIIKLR
inactive: [1] -0.053 | [2] 0.013 | [3] 0.032 | [4] 0.038 | [5] 0.009

CEP76 (UniProt Q8TAP6)
Sequence of UniProt Q8TAP6 (Q8TAP6 whole entry, looked up): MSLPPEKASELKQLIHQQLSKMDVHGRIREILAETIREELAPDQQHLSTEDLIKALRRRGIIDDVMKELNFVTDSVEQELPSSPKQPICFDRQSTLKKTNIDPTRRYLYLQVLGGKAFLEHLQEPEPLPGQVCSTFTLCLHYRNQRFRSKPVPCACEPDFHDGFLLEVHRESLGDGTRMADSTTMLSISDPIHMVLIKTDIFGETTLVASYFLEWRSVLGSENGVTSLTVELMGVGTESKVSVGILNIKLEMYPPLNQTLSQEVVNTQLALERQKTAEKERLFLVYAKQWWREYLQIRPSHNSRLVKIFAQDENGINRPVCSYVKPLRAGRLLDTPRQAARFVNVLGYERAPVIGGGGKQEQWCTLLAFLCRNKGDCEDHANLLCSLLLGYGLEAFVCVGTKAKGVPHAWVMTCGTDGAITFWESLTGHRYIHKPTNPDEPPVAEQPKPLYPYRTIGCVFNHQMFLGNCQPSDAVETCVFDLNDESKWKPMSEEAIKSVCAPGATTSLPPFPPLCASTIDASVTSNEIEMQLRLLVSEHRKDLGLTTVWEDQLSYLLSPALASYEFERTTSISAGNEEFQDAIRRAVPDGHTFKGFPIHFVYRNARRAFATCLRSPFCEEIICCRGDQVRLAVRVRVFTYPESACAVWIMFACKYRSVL
inactive: [1] -0.009 | [2] -0.01 | [3] -0.043 | [4] 0.002 | [5] -0.027

CCDC47 (UniProt Q96A33)
inactive: [1] -0.043 | [2] 0.005 | [3] 0.022 | [4] 0.017 | [5] 0.018

CDK11B (UniProt P21127)
Sequence of UniProt P21127 (P21127 whole entry, looked up): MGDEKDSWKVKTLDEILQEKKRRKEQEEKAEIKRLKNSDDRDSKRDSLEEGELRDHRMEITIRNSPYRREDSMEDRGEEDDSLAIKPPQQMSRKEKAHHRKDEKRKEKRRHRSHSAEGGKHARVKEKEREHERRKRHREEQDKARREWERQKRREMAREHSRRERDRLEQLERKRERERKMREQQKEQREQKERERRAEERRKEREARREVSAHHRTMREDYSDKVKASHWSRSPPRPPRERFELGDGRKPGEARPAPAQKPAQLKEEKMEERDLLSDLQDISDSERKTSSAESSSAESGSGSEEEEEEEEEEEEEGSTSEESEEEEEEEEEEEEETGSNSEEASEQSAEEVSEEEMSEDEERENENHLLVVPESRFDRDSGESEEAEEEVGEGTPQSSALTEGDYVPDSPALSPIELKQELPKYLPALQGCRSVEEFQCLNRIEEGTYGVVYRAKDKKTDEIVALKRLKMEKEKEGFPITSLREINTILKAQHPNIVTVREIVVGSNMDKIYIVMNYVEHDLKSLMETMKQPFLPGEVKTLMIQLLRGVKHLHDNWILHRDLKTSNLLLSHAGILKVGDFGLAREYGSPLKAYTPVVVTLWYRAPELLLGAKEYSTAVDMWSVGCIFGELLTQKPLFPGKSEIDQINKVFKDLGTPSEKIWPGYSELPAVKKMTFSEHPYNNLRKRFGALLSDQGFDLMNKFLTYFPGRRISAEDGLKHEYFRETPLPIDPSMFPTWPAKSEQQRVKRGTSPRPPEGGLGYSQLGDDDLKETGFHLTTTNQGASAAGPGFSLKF
inactive: [1] -0.035 | [2] 0.029 | [3] 0.005 | [4] 0.035 | [5] -0.001

CDS2 (UniProt O95674)
inactive: [1] 0.01 | [2] 0.004 | [3] -0.056 | [4] -0.034 | [5] -0.024

CDK8 (UniProt P49336)
inactive: [1] -0.05 | [2] -0.108 | [3] 0.202 | [4] 0.017 | [5] -0.045
